Bioassay records (PubChem)
A selection: hits, their analogues and other compounds. The true share with any hit is near 11%.
G9a block = qHTS Assay for Inhibitors of Histone Lysine Methyltransferase G9a; Histone-lysine N-methyltransferase EHMT2 (Homo sapiens), Q96KQ7; 350,000 tested, 8.8% active; Potency, µM (top dose mostly 102 µM), without a hit: at the top dose activity, negative = inhibition, actives largely listed as inhibitors; AID 504332, 2011; G9a H3K9 monomethylation, AlphaScreen, 2 h; note: potency is the fitted concentration of half-maximal effect; nearly all actives have a fitted effect of over 75% in size
Target sequence (Q96KQ7 913-1193 limits assumed): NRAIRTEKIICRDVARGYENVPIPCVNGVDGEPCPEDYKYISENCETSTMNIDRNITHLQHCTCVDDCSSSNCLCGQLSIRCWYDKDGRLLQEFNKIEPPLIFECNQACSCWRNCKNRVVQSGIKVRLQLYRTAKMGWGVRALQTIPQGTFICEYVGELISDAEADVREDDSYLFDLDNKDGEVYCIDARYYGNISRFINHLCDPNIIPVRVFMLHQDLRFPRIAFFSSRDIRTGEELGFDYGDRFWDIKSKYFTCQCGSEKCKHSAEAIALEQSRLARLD
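G9a (20 nM) was preincubated 15 min with compound, then reacted 2 h at room temperature with 500 nM biotin-H3K9 peptide and 20 µM SAM. Monomethyl-H3K9 detected by AlphaScreen using anti-H3K9me1 antibody.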
Tau fluor cs = Counterscreen qHTS for Inhibitors of Tau Fibril Formation, Fluorescence Polarization; tau K18 P301L Alexa594 fluorescence, heparin fibrillization; Potency, µM (doses to about 57.7 µM), for inactives: top-dose activity change, negative = decrease; 280,000 tested, 0.93% active; AID 1463, 2008; note: potency is the fitted concentration of half-maximal effect; nearly all actives have a fitted effect of over 55% in size
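Human tau K18 P301L (15 uM unlabeled, 0.24 uM Alexa 594-labeled) in 100 mM sodium acetate pH 7 with 20 uM heparin, 6 hr at 37 C. ThT 30 uM added, 1 hr ambient; Alexa 594 FP and total fluorescence read at 555/632 nm.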
Tau FP inhib = qHTS for Inhibitors of Tau Fibril Formation, Fluorescence Polarization. Microtubule-associated protein tau (Homo sapiens), P10636. K18 P301L tau heparin fibrillization, Alexa594 FP, 6 h. Potency, µM (top dose mostly 57.7 µM), for the others: at the top dose activity, negative = inhibition, usual class: inhibitors. 280,000 tested, 0.39% active; note: potency is the fitted concentration of half-maximal effect; nearly all actives have a fitted effect of over 55% in size
Target sequence (P10636 561-689 P618L limits assumed): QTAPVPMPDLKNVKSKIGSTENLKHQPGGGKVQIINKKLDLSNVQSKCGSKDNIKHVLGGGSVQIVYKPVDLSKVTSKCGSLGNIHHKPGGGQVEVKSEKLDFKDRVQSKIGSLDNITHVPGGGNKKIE
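Human K18 P301L fragment (15 uM unlabeled plus 0.24 uM Alexa 594-labeled) in 100 mM sodium acetate pH 7 with compound, aggregation induced by 20 uM heparin for 6 hr at 37 C. ThT (30 uM) added for 1 hr, then Alexa 594 FP read.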
Coupling enz = qHTS Assay for Inhibitors of Fructose-1,6-bisphosphate Aldolase from Giardia Lamblia: Coupling assay counterscreen; coupling enzyme system counterscreen, AmpLite Red fluorescence; activity change, negative = inhibition, % at 58.2 µM, hits read low; 290,000 tested, 0.67% active; AID 2472, 2010; in the data active = activity change below about -30%
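Counterscreen of the coupled detection system alone, without aldolase: glyceraldehyde-3-phosphate coupling enzymes plus AmpLite Red readout. Compounds at 57.5 uM final, 10 min RT preincubation, 20 min RT reaction, fluorescence 525/598 nm.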
Tau fibril ThT = qHTS for Inhibitors of Tau Fibril Formation, Thioflavin T Binding; recombinant tau K18 P301L, heparin-induced fibrillization, ThT fluorescence; AID 1460, 2008; Microtubule-associated protein tau (Homo sapiens), P10636; Potency, µM (doses to about 57.4 µM), without a hit: at the top dose activity, negative = inhibition, usual class: inhibitors; 270,000 tested, 2.1% active; note: potency is the fitted concentration of half-maximal effect; nearly all actives have a fitted effect of over 55% in size
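ThT emission at 510 nm, taken 1 hr after adding 30 uM dye, quantifies aggregates formed when 20 uM heparin acts on human tau K18 P301L for 6 hr at 37 C.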
Sfp inh = qHTS Assay for Inhibitors of Bacillus subtilis Sfp phosphopantetheinyl transferase (PPTase); 4'-phosphopantetheinyl transferase ffp (Bacillus subtilis), Q9F4F7; Biochemical Sfp PPTase activity, qHTS; Potency, µM, without a hit: largest response in the series, negative = inhibition, usual class: inhibitors; 310,000 tested, 3.5% active;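 note: the enzyme is Sfp with the accession as filed and its product quenches rhodamine fluorescence; potency is the fitted concentration of half-maximal effect; 0% = enzyme reaction without inhibitor and -100% = no enzyme wells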
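Step 1, compound plus 15 nM Sfp-PPTase, 15 min, room temperature. Step 2, add rhodamine-CoA (5 uM) and BHQ-2-YbbR (12.5 uM). Step 3, read 525/598 nm fluorescence at 0 and 30 min.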
* hit, by the source's call; u = inconclusive; x = not tested or not shown; ! = not active in a repeat; [ ] = remark or other dose. Unless noted, calls come from the whole dose curve; as a rule, active = well fitted curve in the direction sought with a large enough effect; inconclusive = small, poorly fitted or top-dose-only effect, or another doubt; inactive = no such curve, though single readings can be large; an effect the other way counts as inactive or inconclusive. Unless noted, % is set by controls: 0 for no effect and ±100 for the full control effect.

SMILES	G9a block	Tau fluor cs	Tau FP inhib	Coupling enz	Tau fibril ThT	Sfp inh
COCC(C)NC(C(=O)Nc1ccc(Cl)c([N+](=O)[O-])c1)c1ccccc1 (centres undefined)	28µM*	-8%	2%	0	-4%	-12%
CCOCCn1c(SCc2ccccc2)nc2c1c(=O)[nH]c(=O)n2C	9%[12.7 µM]	-17%	-2%	4	-13%	-7%
N#CC1=C2Sc3ccccc3N2CCCC1=O	-5%[59 µM]	3%	-2%	12	10%	15%
Cc1ccc(-n2nc(C)c(C(=O)O)n2)c(C)c1	79µM*	0%	0%	-4	0%	3%
CCCCCc1nc2sc3c(c2c(=O)n1NC(=O)c1ccc([N+](=O)[O-])cc1)CC(C)(C)OC3	71µM*	-27%	14%	5	-13%	8%
COC(=O)N/N=C/c1ccc([N+](=O)[O-])o1	0%[59 µM]	-2%	-1%	0	-3%	19%
COc1cccc(/C=C2\SC(=O)N(CCC(=O)N3CCC(C(=O)O)CC3)C2=O)c1	71µM*	x	x	x	x	2%
Cc1ccc(NC(=S)Nn2cnnc2)cc1	2.8µM*	-4%	-13%	1	u	8.9µM*
COC/C=C/C1=CC2=CC(=O)C(C)(OC(=O)c3cnc4ccccc4n3)C(=O)C2=CN1CCCCO (centres undefined)	4%[59 µM]	-17%[11.6 µM]	u	-32*!	13µM*	-5%
Cc1ccc(CNC(=O)C2CCN(S(=O)(=O)c3ccc4c(c3)oc(=O)n4C)CC2)cc1	u	-7%	-9%	x	6%	x
CCSc1ncc(Cl)c(C(=O)N(Cc2ccc(C(C)(C)C)cc2)C2CCS(=O)(=O)C2)n1 (centres undefined)	-11%[59 µM]	-22%	7%	x	-15%	x
Cc1c(C)c2cc3c(c(C)c2oc1=O)OCN(CCc1ccccc1)C3	6%[59 µM]	-15%	5%	x	-15%	x
Cc1cc(=O)[nH]c(N/N=C/c2ccc(F)cc2)n1	u	x	x	0	x	-15%
CCOc1ccc(NC(=O)CN(C)C(=O)Cc2n[nH]c(=O)c3ccccc23)cc1OCC	-9%[2.33 µM]	x	x	x	x	x
CCn1c(C(=O)N2CCC(C(=O)NCCc3ccc(C)cc3)CC2)cc2sccc21	2%[59 µM]	0%	13%	x	-14%	x
CCS(=O)(=O)c1ccc(OC)c(N=Nc2ccc(O)c3ncccc23)c1	14µM*	-24%	u	-1	u	-19%
COc1ccccc1/C=C1\S/C(=N/NC(=O)c2cccc(Br)c2)NC1=O	4%[59 µM]	u	1%	4	13µM*	-6%
CCC(Sc1ccc2nnc(-c3ccc(F)cc3)n2n1)C(=O)O (centres undefined)	u	0%	3%	11	-6%	2%
Cc1ccc2c(Sc3ccccc3)c(C(=O)NCc3ccccc3F)[nH]c2c1	u	-27%	11%	x	-16%	x
CCN(c1ccccc1)c1nnc(NC(=O)Nc2ccc(Br)cc2)s1	-38%[59 µM]	-4%	8%	x	-6%	x
CCOc1ccccc1N1CC(c2nc3ccccc3n2CCOc2ccc(OC)cc2)CC1=O (centres undefined)	-41%[59 µM]	-7%	13%	x	-15%	x
COc1ccc(OC)c(-c2cc(C(=O)NC(C)c3ccccc3)no2)c1 (centres undefined)	2%[59 µM]	u	-7%	x	-6%	x
CCOc1ccc(-n2c(=S)sc3c(=O)[nH]c(SCC(=O)NCc4ccco4)nc32)cc1	40µM*	-21%	5%	14	-10%	56µM*
NC(=O)c1c(NC(=O)C2CCCO2)sc2c1CCCCC2 (centres undefined)	3.5µM*	-11%	u	-10	u	-83%
CCN(CC)S(=O)(=O)c1ccc2c(c1)nc(CN(C)C(=O)Nc1ccc(F)cc1)n2C	u	-7%	-3%	x	3%	x
SMILES	G9a block	Tau fluor cs	Tau FP inhib	Coupling enz	Tau fibril ThT	Sfp inh
COc1cc(OC)c(NC(=O)CCS(=O)(=O)c2ccc3c(c2)oc(=O)n3C)cc1Cl	-4%[59 µM]	-5%	0%	x	3%	x
CCN(CC)c1ccc(NC(=O)CN2CCN(S(=O)(=O)c3cc(Cl)ccc3OC)CC2)cc1	8.9µM*	u	18%	0	-16%	-5%
Cc1cc2cc(CNC(=O)Nc3cccc(Cl)c3)ccc2n1C	-22%[59 µM]	u	u	-4	u	u
NC(=O)[C@H]1O[C@@H](O)[C@H](O)[C@@H](O)[C@@H]1O	u	x	x	x	x	5%
Fc1ccc(F)c(C2=NNC(=Nc3ccccc3F)SC2)c1	10%[59 µM]	-16%	-7%	1	-7%	-21%
CC(=O)N1CCN(S(=O)(=O)c2ccc(C)cc2)C1C (centres undefined)	9%[59 µM]	x	x	x	x	x
COc1ccc2c(c1)CC/C(=C/c1ccncc1)C2=O	6%[59 µM]	-9%	-7%	0	u	7%
CCOc1ccccc1CN1CCN(Cc2[nH]c3ccccc3c2C)CC1CCO (centres undefined)	71µM*	-2%	-2%	-1	-2%	3%
S=c1[nH]c2cc(-c3ccccc3)ccc2o1	10µM*	-6%	5%	3	u	u
COc1ccc(Oc2ccc(/C=C/C(=O)c3ccc(O)cc3)cc2[N+](=O)[O-])cc1	40µM*	u	u	0	u	-3%
Cc1cc(C)cc(NC(=S)Nc2cccc3cnccc23)c1	18µM*	u	u	-36*	u	25µM*
C=CCn1c(Cc2cccs2)nnc1SCC(=O)Nc1ccc(OC)c(OC)c1	23%[12.7 µM]	9%	7%	0	-1%	8%
COc1ccc(OCC(=O)NC(=O)c2ccccc2OC)c([N+](=O)[O-])c1	50µM*	x	x	x	x	x
Cc1ccc2[nH]cc(C(c3ccccc3)c3ccc(C)s3)c2c1 (centres undefined)	u	10µM*[quencher]	-17%	x	-19%	x
O=C(CSc1nnc(Nc2ccccc2F)s1)c1cc2ccccc2o1	7.9µM*	u	-14%	3	u	-17%
CCC1=C2CC[C@H]3C(=O)N(c4ccccc4)C(=O)[C@H]3[C@H]2[C@@]2(Cc3ccccc3)C(=NCCOC)OC(=O)N2C1=O	x	-4%	-2%	1	-5%	1%
